Test results reported in PubChem BioAssay (NCATS).
Records with an inconclusive call do not appear. Entries that show only a call come without a potency. Active and inactive are the calls of the source. The call rests on the fitted dose curve; in most records, active means well fitted inhibition curve with a large enough effect; inconclusive means small, poorly fitted or top-dose-only effect; inactive means flat fitted curve, though single readings scatter.

Assays:
Assay in all cases: qHTS profiling for inhibitors of Plasmodium falciparum proliferation (AID 504749); further: nearly all actives have a fitted effect of over 60% in size
Conditions in all cases: P. falciparum in erythrocytes, SYBR Green DNA, 72 h; series mostly up to 28.7 µM
CP256 = system: CP256
How it was run: (§1)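 In a 72 h erythrocytic culture (37 C, humidified, 5% CO2) at 2.5% hematocrit and 0.3% starting parasitemia, compounds were tested; SYBR Green I in detergent lysis buffer stained parasite DNA overnight.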

CP262 = system: CP262
How it was run: as §1

CP265 = system: CP265
How it was run: as §1

CP266 = system: CP266
How it was run: as §1

CP268 = system: CP268
How it was run: as §1

CP269 = system: CP269
How it was run: as §1

CP286 = system: CP286
How it was run: as §1

CP291 = system: CP291
How it was run: as §1

CP297 = system: CP297
How it was run: as §1

CP305 = system: CP305
How it was run: as §1

CP315 = system: CP315
How it was run: as §1

CP325 = system: CP325
How it was run: as §1

CP329 = system: CP329
How it was run: as §1

CP335 = system: CP335
How it was run: as §1

DFO2036 = system: DFO2036
How it was run: as §1

DIV14 = system: DIV14
How it was run: as §1

DIV17 = system: DIV17
How it was run: as §1

DIV30 = system: DIV30
How it was run: as §1

Dd2 = system: Dd2
How it was run: as §1

CP260 = system: CP260
How it was run: as §1
Potency means the concentration at half of the fitted maximal effect.

SMILES	Potency (CP256)	Potency (CP262)	Potency (CP265)	Potency (CP266)	Potency (CP268)	Potency (CP269)	Potency (CP286)	Potency (CP291)	Potency (CP297)	Potency (CP305)	Potency (CP315)	Potency (CP325)	Potency (CP329)	Potency (CP335)	Potency (DFO2036)	Potency (DIV14)	Potency (DIV17)	Potency (DIV30)	Potency (Dd2)	Potency (CP260)
Cc1c(C)n(CCN(C)C)c2ccc(C(=O)OCCN(C)C)cc12	inactive	inactive	inactive	inactive	inactive	inactive	inactive	inactive	inactive	inactive	inactive	inactive	inactive	inactive	inactive	inactive	inactive	inactive	inactive	
CC(C)(C)CC(C)(C)c1ccc(O)c(Cc2ccc(Cl)cc2Cl)c1	3.55 µM (active)		3.16 µM (active)	4.78 µM (active)	0.757 µM (active)	1.51 µM (active)	2.51 µM (active)	3.38 µM (active)	1.69 µM (active)		3.79 µM (active)	3.79 µM (active)	4.78 µM (active)	1.51 µM (active)	2 µM (active)	0.601 µM (active)	1.07 µM (active)	1.51 µM (active)	1.58 µM (active)	2 µM (active)
COc1cc2c(cc1OC)C(=O)C(CC1CCN(Cc3ccccc3)CC1)C2 (stereo not given)	inactive	inactive		inactive	inactive	inactive	inactive	inactive	inactive	inactive	inactive	inactive	inactive	inactive	inactive	10.7 µM (active)		inactive	8.91 µM (active)	inactive
COc1c(C)c2c(c(O)c1C/C=C(\C)CCC(=O)O)C(=O)OC2	3.16 µM (active)		3.16 µM (active)			5.1 µM (active)	3.16 µM (active)	4.05 µM (active)	5.1 µM (active)	4.05 µM (active)			6.42 µM (active)	3.22 µM (active)	2.51 µM (active)	6.42 µM (active)	6.42 µM (active)	5.1 µM (active)	3.55 µM (active)	3.16 µM (active)
CC(C)(C)CC(C)(C)c1ccc(OCCOCC[N+](C)(C)Cc2ccccc2)cc1	4.47 µM (active)		4.47 µM (active)	4.26 µM (active)	4.26 µM (active)	3.79 µM (active)	2.24 µM (active)	4.78 µM (active)	4.26 µM (active)	4.78 µM (active)	4.78 µM (active)	4.78 µM (active)	4.78 µM (active)	1.51 µM (active)	3.98 µM (active)	3.38 µM (active)	4.78 µM (active)	4.26 µM (active)	4.47 µM (active)	1.41 µM (active)
NC(=NCCCCCCN=C(N)/N=C(\N)Nc1ccc(Cl)cc1)/N=C(\N)Nc1ccc(Cl)cc1	1.41 µM (active)	1.51 µM (active)		3.79 µM (active)	1.51 µM (active)	1.2 µM (active)	0.398 µM (active)	1.35 µM (active)	2.13 µM (active)	1.2 µM (active)	1.07 µM (active)	1.9 µM (active)	1.69 µM (active)	1.69 µM (active)	1.78 µM (active)	1.07 µM (active)	1.07 µM (active)	1.51 µM (active)	2 µM (active)	1 µM (active)
CC(=O)c1ccc2c(c1)N(CCCN1CCC(CCO)CC1)c1ccccc1S2	inactive	inactive	inactive	inactive	inactive	inactive		inactive	inactive	inactive	inactive	inactive	inactive		inactive			inactive		
CC(C)N=C(N)/N=C(\N)Nc1ccc(Cl)cc1	0.708 µM (active)	2.28 µM (active)		inactive	inactive											inactive			3.55 µM (active)	
Cc1cccc(C)c1NC(=O)CN1CCN(CCCC(c2ccc(F)cc2)c2ccc(F)cc2)CC1	inactive		inactive	inactive	inactive		inactive	inactive		inactive	inactive	inactive	inactive		inactive					inactive
CCN(CC)CCNC(=O)COc1ccc(Cl)cc1	inactive	inactive		inactive	inactive	inactive		inactive		inactive	inactive	inactive	inactive	inactive				inactive	12.6 µM (active)	
O=C(Nc1ccc(Oc2ccc(Cl)cc2)c(Cl)c1)c1cc(I)cc(I)c1O	inactive	inactive		inactive	inactive	inactive	inactive	inactive	inactive	inactive	inactive	inactive	inactive	inactive	inactive	inactive	inactive	inactive	inactive	
CN1CCN(C(c2ccccc2)c2ccccc2)CC1	inactive	inactive		inactive	inactive		inactive		inactive	inactive	inactive				inactive			inactive		inactive
CCN(CCCc1ccccc1)CCCc1ccccc1	inactive	inactive		inactive						inactive	inactive		inactive		inactive				3.16 µM (active)	inactive
CCCN1CCCC[C@H]1C(=O)Nc1c(C)cccc1C	inactive	inactive		inactive		inactive	inactive	inactive			inactive		inactive		inactive			inactive		inactive
O=C(CCCN1CCC(O)(c2ccc(Br)cc2)CC1)c1ccc(F)cc1	inactive	inactive		inactive					inactive						inactive	5.73 µM (active)	6.42 µM (active)		3.55 µM (active)	3.55 µM (active)
COc1cc(-c2ccc(=O)[nH]n2)ccc1OC(F)F	3.16 µM (active)		0.316 µM (active)	inactive	inactive		inactive	inactive		inactive		inactive			0.501 µM (active)	inactive			inactive	
Oc1ccc(Cl)c2cccnc12	inactive		inactive	inactive	inactive	inactive		inactive	inactive	inactive	inactive	inactive	inactive		inactive	inactive	inactive	inactive		
CN1CCC(=C2c3ccccc3Sc3ccccc32)CC1	11.2 µM (active)		7.08 µM (active)			13.5 µM (active)	11.2 µM (active)	9.53 µM (active)	8.49 µM (active)					12 µM (active)	10 µM (active)	7.57 µM (active)	12 µM (active)	9.53 µM (active)	4.47 µM (active)	8.91 µM (active)
C=C(CC)C(=O)c1ccc(OCC(=O)O)c(Cl)c1Cl	4.47 µM (active)		inactive	inactive			10 µM (active)		inactive			inactive							11.2 µM (active)	8.91 µM (active)
c1ccc(CNCCNCc2ccccc2)cc1		inactive							12 µM (active)		inactive		inactive			3.79 µM (active)	6.01 µM (active)		11.2 µM (active)	
CCCCCCCCCCCCCCNCCO		inactive		inactive		inactive	3.55 µM (active)	inactive			inactive	inactive	inactive	inactive	17.8 µM (active)			inactive	10 µM (active)	4.47 µM (active)
CN=C(NC#N)Nc1ccc(C2=NNC(=O)CC2C)cc1 (stereo not given)				inactive	inactive	inactive		inactive	inactive	inactive	inactive	inactive	inactive	inactive		inactive	inactive	inactive		
CCCCCCCCCCCCCCCC[N+](C)(C)CCN(Cc1ccc(OC)cc1)c1ncccn1	inactive		inactive		inactive				inactive	inactive	inactive		inactive			7.21 µM (active)		inactive		
